Source: PubChem
HepG2 tox-1 = qHTS for Inhibitors of TGF-b: Cytotox Counterscreen. HepG2 CAGA-GFP viability, ATP luminescence, 18 h. Potency, µM (titrated, usually from 46.1 µM), without a hit: top-dose activity change, negative = cytotoxicity, actives largely listed as cytotoxic. hit rate 0.76% among 410,000. AID 588856, 2011
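CellTiter-Glo luminescence gave cytotoxicity after 18 hours at 37 degrees C. The cells were HepG2 CAGA-GFP in 1% FBS DMEM, stimulated with 500 pg/mL TGF-beta after compound addition. %Activity was normalised to no-cell wells (complete cell-killing) and DMSO (no toxicity), and curves were fitted and classified.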
TGFb inhibitor = qHTS for Inhibitors of TGF-b; HepG2 CAGA-GFP TGF-b/SMAD3 reporter, GFP fluorescence, 18 h; TGF-beta stimulated, 500 pg/mL final; Potency, µM (top dose mostly 46.1 µM), for inactives: top-dose activity, negative = inhibition, actives largely listed as inhibitors; hit rate 1.2% among 410,000; note: % is set by controls: 0 for no effect and ±100 for the full control effect; nearly all actives have a fitted effect of over 65% in size
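Cell-based qHTS in HEPG2 carrying a CAGA-GFP Smad reporter; compounds added before 500 pg/mL final TGF-beta, 18 h incubation at 37 degrees C, GFP fluorescence quantified per cell by imaging cytometry.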
Nrf2 inh = Nrf2 qHTS screen for inhibitors; A549 ARE-Fluc reporter, luciferase luminescence, 18-24 h; Potency, µM (titrated, usually from 46 µM), for the others: at the top dose activity change, negative = inhibition, usual class: inhibitors; hit rate 2.1% among 360,000; AID 504444, 2011; note: % is set by controls: 0 for no effect and ±100 for the full control effect; nearly all actives have a fitted effect of over 60% in size
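Quantitative HTS in A549 cells stably bearing an antioxidant response element-firefly luciferase construct. Inhibition of Nrf2-driven transcription was scored by luminescence after 18-24 h of compound exposure at 37 °C.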
Nrf2 ARE act = qHTS of Nrf2 Activators. AREc32 ARE-luciferase reporter (MCF7-derived line), luminescence, 24 h. hit rate 0.31% among 410,000. Potency, µM (titrated, usually from 46.1 µM), for the others: at the top dose activation, actives largely listed as activators; note: % of control where 0% means no effect; nearly all actives have a fitted effect of over 65% in size
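Luciferase luminescence (Steady-Glo, 30 min at room temperature) served as the read-out of ARE activation in AREc32 cells treated with compounds for 24 hr at 37 deg C.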
A549 viability = Nrf2 qHTS screen for inhibitors: counterscreen for cytotoxicity | A549 ARE-Fluc cells, CellTiter-Fluor viability, 18-24 h | Potency, µM (titrated, usually from 46 µM), for the others: at the top dose activity change, negative = cytotoxicity, actives largely listed as inhibitors | hit rate 0.16% among 390,000; note: % is set by controls: 0 for no effect and ±100 for the full control effect
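Cytotoxicity counterscreen: CellTiter-Fluor fluorescence was measured in A549 ARE_Fluc cells after 18-24 h of compound exposure in a concentration series. The subsequent BugLite luminescent read reports ARE-luciferase activity.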
TGFb CAGA inh = qHTS for Inhibitors of TGF-b: Confirmation of Cherry Picks; shares compounds with TGFb inhibitor; HepG2 CAGA-GFP TGF-b reporter, GFP fluorescence, 18 h; cells stimulated with TGF-beta, 500 pg/mL; Potency, µM (doses to about 46.1 µM), for inactives: top-dose activity, negative = inhibition, actives largely listed as inhibitors; hit rate 63% among 1,600; AID 720534, 2013; note: % is set by controls: 0 for no effect and ±100 for the full control effect; nearly all actives have a fitted effect of over 65% in size
HepG2 tox-2 = qHTS for Inhibitors of TGF-b: Cytotox Counterscreen for Cherry Picks; AID 720535, 2013; hit rate 27% among 1,600; shares compounds with TGFb inhibitor; HepG2 CAGA-GFP viability, ATP luminescence, 18 h; cells stimulated with TGF-beta, 500 pg/mL; Potency, µM (series often up to 46.1 µM), without a hit: at the highest dose activity, negative = cytotoxicity, hits mostly inhibitors; note: % is set by controls: 0 for no effect and ±100 for the full control effect; nearly all actives have a fitted effect of over 70% in size
TGFb CCL64 inh = qHTS for Inhibitors of TGF-b: CCL64 Cells Orthogonal Assay for Cherry Picks | CCL64 CAGA-GFP reporter, TGF-b stimulated, GFP fluorescence, 18 h | hit rate 41% among 1,600 | shares compounds with TGFb inhibitor | AID 720536, 2013 | Potency, µM (top dose mostly 46.1 µM), inactives show at the highest dose activity, negative = inhibition, most hits filed as inhibitors; note: nearly all actives have a fitted effect of over 65% in size
TGFb COP inh = qHTS for Inhibitors of TGF-b: Hit Validation in HepG2 Cells using COP promoter. shares compounds with TGFb inhibitor. HepG2 COP-GFP TGF-b reporter, GFP fluorescence, 18 h; cells stimulated by added recombinant TGF-beta. Potency, µM (top dose mostly 46.1 µM), for inactives: top-dose activity, negative = inhibition, usual class: inhibitors. hit rate 3% among 1,600; note: nearly all actives have a fitted effect of over 70% in size
An asterisk follows results filed as active; u = inconclusive; x = not tested or not shown; ! = repeats disagree. Most compounds without a hit are left out; they make up all but 3.6% or so of the library. Calls come from the whole dose curve; as a rule, active = well fitted curve in the direction sought with a large enough effect; inconclusive = small, poorly fitted or top-dose-only effect, or another doubt; inactive = no such curve, though single readings can be large; an effect the other way counts as inactive or inconclusive. Potency is the fitted concentration of half-maximal effect.

SMILES	HepG2 tox-1	TGFb inhibitor	Nrf2 inh	Nrf2 ARE act	A549 viability	TGFb CAGA inh	HepG2 tox-2	TGFb CCL64 inh	TGFb COP inh
Cn1c(=O)c(C(=O)NNC(=O)c2ccccc2F)c(O)c2ccccc21	-5.7%	u	u	u	-11.2%	x	x	x	x
CC1=C(O)C(=O)C(c2c(C)cc(C)c(Br)c2C)=C(O)C1=O	-21.5%	-1.2%	x	3.3%	x	x	x	x	x
CSc1cccc(NC(=O)CSc2ccc(Cl)cc2)c1	-19.6%	7.0%	-7.6%	-1.0%	-2.0%	x	x	x	x
COc1ccc(CNC(=O)c2nc(S(=O)(=O)Cc3ccccc3)ncc2Cl)cc1	12.6µM*	6.31µM*	18.4µM*	-3.9%	u	3.66µM*	16.4µM*	2.31µM*	u
CCCCN1C(=S)NC[C@@H]1c1ccccc1	-26.2%	u	-8.6%	-0.1%	-1.3%	x	x	x	x
CC1=C(C#N)C(c2cccnc2)C2=C(CCCC2=O)N1 (centres undefined)	-18.3%	-1.7%	10.9%	0.4%	0.1%	x	x	x	x
C=CC[C@H](CC(=O)N(CCO)Cc1ccccc1)C(=O)N[C@H](COC(=O)[C@@H](CC=C)Cc1ccc(F)cc1)Cc1c[nH]c2ccccc12	-23.3%	12.6µM*	u	-4.6%	u	16.4µM*	-22.6%	u	13.2%
CCOc1ccc(-n2ccnc2)nn1	-19.0%	4.3%	1.5%	0.4%	-0.4%	x	x	x	x
COCCn1c(=NC(=O)c2cc(Cl)sc2Cl)sc2cc(S(N)(=O)=O)ccc21	-16.2%	21.9%	-24.2%	u	0.9%	x	x	x	x
O=c1c(C(c2ccc(Cl)cc2)c2c(O)nc3n(c2=O)CCCS3)c(O)nc2n1CCCS2	-9.3%	-3.0%	2.8%	-0.8%	1.6%	x	x	x	x
CCN(CC)c1ccc(/C=N/NC(=O)CNC(=O)/C=C/c2ccco2)cc1	-6.4%	-5.0%	u	17.6%	1.3%	x	x	x	x
CCC(=O)NC(c1ccc(OC)cc1)c1cc(Cl)c2cccnc2c1O (centres undefined)	-31.9%	7.94µM*	25.9µM*	-1.2%	-9.9%	-24.0%	u	8.2µM*	21.3%
COc1ccc(C2c3c(n(CCc4ccccc4)cnc3=N)Oc3ccc4ccccc4c32)cc1OC (centres undefined)	x	x	2.4%	x	0.0%	x	x	x	x
O=c1[nH]c2ccccc2cc1-c1nnn(-c2ccc(Cl)c(Cl)c2)n1	-17.1%	u	3.3%	0.9%	-5.8%	-3.5%	6.7%	6.8%	2.0%
COC(=O)c1sc(NC(=O)c2ccc([N+](=O)[O-])o2)c(C#N)c1C	-53.7%	4.47µM*	u	u	21.5%	7.31µM*	10.3µM*	14.6µM*	41.4%
C=CCC1(CC=C)CCCN1C(=O)c1ccc2oc(CCCC)nc2c1	-22.8%	u	x	9.8%	x	x	x	x	x
Oc1ccccc1-c1nc2cnccn2c1Nc1ccc2c(c1)OCCO2	-3.6%	u	3.7%	-0.8%	-0.3%	u	-2.0%	u	0.0%
COC(=O)c1cc(S(=O)(=O)N2CCC(c3ccccc3)C2)c[nH]1 (centres undefined)	3.6%	18.5%	11.5%	2.5%	2.0%	x	x	x	x
Nc1cnc(Nc2ccc(Br)cc2)nc1N	-12.5%	10.8%	u	9.1%	-10.8%	x	x	x	x
CC(C)C[C@@H](CN1CCC[C@@H]1CN1C(=S)NC[C@@H]1Cc1ccc(O)cc1)N1C[C@H](Cc2ccccc2)N(CCc2ccccc2)C1=S	-5.9%	15.8µM*	x	-0.2%	x	u	-29.9%	u	26.1%
COC(=O)c1ccc(C(=O)OC)c(NC(=O)CSc2cccc[n+]2[O-])c1	6.31µM*	3.55µM*	18.4%	29.7%	1.1%	-15.0%	5.7%	-7.8%	11.5%
CC(C)CNC(=O)COC(=O)c1cccc(S(=O)(=O)NCC(F)(F)F)c1	8.2%	2.6%	-2.4%	-0.1%	1.9%	x	x	x	x
CCOc1ccc(NC(=O)CN2CCCC2c2cccs2)cc1S(=O)(=O)N1CCCCC1 (centres undefined)	-6.6%	u	u	8.5%	-5.2%	x	x	x	x
CC(Nc1nc(-c2ccccc2F)nc2ccccc12)c1ccccc1 (centres undefined)	-4.6%	u	u	0.2%	-4.7%	x	x	x	x
CCC1Oc2ccc(C)cc2N(CC(=O)N(Cc2ccc(C)o2)C2CCCC2)C1=O (centres undefined)	3.3%	17.8µM*	u	26.2%	-7.8%	11.6µM*	-26.0%	u	-2.5%
SMILES	HepG2 tox-1	TGFb inhibitor	Nrf2 inh	Nrf2 ARE act	A549 viability	TGFb CAGA inh	HepG2 tox-2	TGFb CCL64 inh	TGFb COP inh
CCOc1ccc(S(=O)(=O)N2CCN(C(=S)NCc3ccco3)CC2)cc1	-22.3%	8.91µM*	-19.3%	3.8%	12.9%	u	-0.6%	u	2.6%
O=C(/C=C/c1cccs1)Nc1ccc(N2CCOCC2)c(S(=O)(=O)Nc2ccccc2Cl)c1	-21.9%	u	-5.4%	8.0%	0.2%	x	x	x	x
CCS(=O)(=O)c1ncc(Cl)c(C(=O)Nc2ccc(S(=O)(=O)N3CCCC(C)C3)cc2)n1 (centres undefined)	4.47µM*	4.47µM*	u	u	u	4.11µM*	5.17µM*	2.59µM*	7.31µM*
O=C1C(Nc2ccccc2)=C/C(=N/S(=O)(=O)c2cccs2)c2ccccc21	3.55µM*	3.98µM*	8.2µM*	-2.5%	14.6µM*	2.59µM*	2.59µM*	3.26µM*	u
COc1ccc([C@H]2CC(=O)C=C(c3ccc(Oc4ccccc4)cc3)C2)cc1OC	-24.7%	7.94µM*	u	3.6%	-7.3%	9.2µM*	-20.9%	u	-1.7%
Cc1ccc(CS(=O)(=O)c2ncc(Cl)c(C(=O)Nc3ccc(OC(F)F)cc3)n2)cc1	17.8µM*	10µM*	u	-2.0%	u	8.2µM*	16.4µM*	3.26µM*	u
